For this experiment, the target named is Beta-2 adrenergic receptor (Homo sapiens) (UniProt P07550). Nature of the experiment: Adrenergic beta2 receptor (ADRB2) small molecule agonists, cell-based qHTS assay (AID 1963593).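 Note: CHO cells stably overexpressing human ADRB2.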 The procedure, abridged:
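CHO cells stably over-expressing ADRB2 were plated overnight at 37C, then dosed with compounds plus a stimulation mix containing 100uM IBMX and 25uM Ro-20-1724 for 0.5hr at room temperature. cAMP was measured by HTRF competition, 1hr.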

Records with an inconclusive call do not appear. Entries that show only a call come without a potency. A number with no mark means an inactive call. The source made the active and inactive calls. Calls come from the whole dose curve.

Sequence of Beta-2 adrenergic receptor (Homo sapiens) (P07550 whole entry, looked up): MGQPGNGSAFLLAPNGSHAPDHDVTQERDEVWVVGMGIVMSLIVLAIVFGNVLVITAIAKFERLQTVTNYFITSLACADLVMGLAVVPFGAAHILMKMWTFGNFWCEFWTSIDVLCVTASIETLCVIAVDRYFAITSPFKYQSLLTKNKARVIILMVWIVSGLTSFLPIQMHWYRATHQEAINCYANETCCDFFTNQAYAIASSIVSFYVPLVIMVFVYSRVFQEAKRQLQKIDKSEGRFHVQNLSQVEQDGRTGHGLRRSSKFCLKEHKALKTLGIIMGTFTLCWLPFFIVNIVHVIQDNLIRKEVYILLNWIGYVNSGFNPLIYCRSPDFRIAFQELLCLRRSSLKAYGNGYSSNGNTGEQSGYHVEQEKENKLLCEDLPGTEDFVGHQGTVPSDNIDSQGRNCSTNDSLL

Turning to `COC(c1ccccc1)(c1ccccc1)[C@H](Oc1nc(C)cc(C)n1)C(=O)O`, the Potency entry is “inactive”.

Regarding `CN(C)C(=O)Oc1ccc[n+](C)c1`, the Potency result was “inactive”.

Consider `COc1ccc(Br)c(C)c1`, for which the Potency entry was “inactive”.

As for `CNC(=O)Nc1ccc(Cl)c(Cl)c1`, the Potency entry was “inactive”.

Consider `C=CCOCC(O)CO` (stereo not given), for which the Potency result is “inactive”.

With `Cc1ccc(CO)cc1`, the Potency result was “inactive”.

For the compound `CCSC(=O)N(CC)CC`, the Potency result was “inactive”.

Consider `O=C1CC2CC1C1CCCC21` (stereo not given), for which the Potency result was “inactive”.

With `CCCCCCCOC(C)=O`, the Potency result is “inactive”.

With `CCC(O)CO` (stereo not given), the Potency entry is “inactive”.

With `O=C1OC(=O)c2ccc3c4c(ccc1c24)C(=O)OC3=O`, the Potency result was “inactive”.

For `CCCCCCCC/C=C\CCCCCCCC(N)=O`, the Potency entry was “inactive”.

Consider `O=C(O)[C@@H](O)[C@H](O)[C@H](O)[C@@H](O)C(=O)O`, for which the Potency entry is “inactive”.

As for `CCCCC(CC)CCC(CC(C)C)OS(=O)(=O)O` (stereo not given), the Potency entry was “inactive”.

For `CC1(C)C2=CCCC(C)(C)[C@]23CC[C@H]1C3`, the Potency result is “inactive”.

As for `C=CCCCCCCCCCCC`, the activation is -13.4% [at 8.39 µM].

Consider `O=C1CCC(=O)O1`, for which the Potency entry is “inactive”.

Turning to `CC/C=C\CCOC(=O)CC`, the Potency result is “inactive”.

Consider `OCCN1CCN(CCCN2c3ccccc3C=Cc3ccccc32)CC1`, for which the Potency result is “inactive”.

Take `CCSC(=O)N(CC(C)C)CC(C)C`: the Potency entry was “inactive”.

As to `C=C(C)C(=O)NCCCN(C)C`, the Potency entry is “inactive”.

Turning to `O=Cc1ccc(Cl)c(Cl)c1`, the Potency entry is “inactive”.

Take `O=S(=O)(O)c1ccc2cc(O)c(S(=O)(=O)O)cc2c1`: the Potency result is “inactive”.

As to `CCCCCCOC(=O)c1ccccc1O`, the Potency result is “inactive”.

On to `CCOC(=O)CC(C(C)=O)C(C)=O`, for which the Potency result is “inactive”.

As for `C=CCCC=C`, the Potency entry is “inactive”.

As for `CCN(CC)c1ccc(C=O)c(O)c1`, the Potency result was “inactive”.

Regarding `CC(=O)/C=C/c1ccco1`, the Potency entry is “inactive”.

`C=CC(=O)CCCCC`: the Potency result was “inactive”.

`CS(=O)(=O)O`: the Potency result was “inactive”.

For the compound `C/C(=C(\CCO)SS/C(CCO)=C(\C)N(C=O)Cc1cnc(C)nc1N)N(C=O)Cc1cnc(C)nc1N`, the Potency result is “inactive”.

On to `C[C@@H]1CCC[C@H](C)N1CCCC(O)(c1ccccc1)c1ccccn1` (stereo not given in full), for which the Potency entry is “inactive”.

As for `O=C1CC(c2ccc(Cl)cc2)CC(=O)N1`, the Potency result is “inactive”.

Regarding `CC(CO)c1ccccc1` (stereo not given), the Potency entry is “inactive”.

Take `C=CCCCCCCCCC(=O)OCCCC`: the Potency entry is “inactive”.

Take `O=C(Nc1ccc([N+](=O)[O-])cc1)Nc1ccc([N+](=O)[O-])cc1` (tested in a mixture with another compound): the Potency entry is “inactive”.

Consider `O=c1[nH]c2cc(C(F)(F)F)c(N3CCOCC3)cc2n(CP(=O)(O)O)c1=O`, for which the Potency entry is “inactive”.

In the case of `C=CC(=O)OCCN(CC)CC`, the Potency entry is “inactive”.

With `CO[Si](C)(C)OC`, the Potency entry is “inactive”.

As to `Cn1cc(S(C)=O)c(=O)c2ccc(F)cc21` (stereo not given), the Potency result is “inactive”.

`CC(O)CNCC(C)O` (stereo not given): the Potency entry was “inactive”.

With `Cc1ccc(C(=O)c2cc(O)c(O)c([N+](=O)[O-])c2)cc1`, the Potency entry is “inactive”.

Consider `CCO[Si](OCC)(OCC)c1ccccc1`, for which the Potency result is “inactive”.

On to `NC(=O)NS(=O)(=O)c1ccc(Cl)cc1`, for which the Potency entry was “inactive”.

For `CC(C)(CC(=O)O)C(=O)O`, the Potency entry was “inactive”.

As for `CCOc1ccc(N)c([N+](=O)[O-])c1`, the Potency entry was “inactive”.

For the compound `C=C(C)[C@@H]1CC[C@@H](C)C[C@@H]1O`, the Potency result is “inactive”.

Regarding `CCCCOC(=O)CCCCCCCC(=O)OCCCC`, the Potency result is “inactive”.

Regarding `CO/N=C(/C(=O)N[C@@H]1C(=O)N2C(C(=O)O)=C(COC(N)=O)CS[C@H]12)c1ccco1`, the Potency entry is “inactive”.

As for `CC/C=C\CCOC(=O)C(C)C`, the Potency result is “inactive”.

In the case of `CCCCC(CC)C(=O)OCCOCCOCCOC(=O)C(CC)CCCC` (stereo not given), the Potency result was “inactive”.

Consider `Cc1ccccc1OCC(O)CO` (stereo not given), for which the Potency entry was “inactive”.

For the compound `CCCCCCCCCCCCCCCCBr`, the activation was -6.98% [at 19 µM].

For the compound `CC(=O)OCCN(CCOC(C)=O)c1ccc(N=Nc2ccc([N+](=O)[O-])cc2C#N)cc1`, the Potency result was “inactive”.

As to `COC(=O)c1ccccc1C(=O)O`, the Potency entry is “inactive”.

In the case of `CC(C)=CCCC(C)O` (stereo not given), the Potency result is “inactive”.

For `CO[C@@]1(NC(=O)C(C(=O)O)c2ccc(O)cc2)C(=O)N2C(C(=O)O)=C(CSc3nnnn3C)CO[C@@H]21` (stereo not given in full), the Potency result was “inactive”.

Turning to `OCC1CC2CC1C1CCC(CO)C21` (stereo not given), the Potency entry was “inactive”.

As for `O=S(=O)(O)c1cccc2c(S(=O)(=O)O)cccc12`, the Potency entry is “inactive”.

On to `O=S(=O)(O)c1cccc(S(=O)(=O)O)c1`, for which the Potency entry is “inactive”.

As for `C1C[C@@H]2[C@H]3CC[C@H](C3)[C@@H]2C1`, the Potency result was “inactive”.

`CSc1cnccn1`: the Potency result is “inactive”.

As to `C[C@@H]1NC(=O)[C@@H](N)CNC(=O)[C@H](C2CCNC(N)=N2)NC(=O)/C(=C/NC(N)=O)NC(=O)[C@H](CNC(=O)C[C@@H](N)CCCN)NC1=O` (stereo not given in full), the activation was -2.39% [at 0.349 µM].

Take `Cc1ccc(N=Nc2c(O)ccc3ccccc23)c(C)c1`: the Potency entry was “inactive”.

As for `O=C(NCN1CCOCC1)c1cnccn1`, the Potency result was “inactive”.

Take `O=C(O)c1cccc(C(F)(F)F)c1`: the Potency entry was “inactive”.

With `CCCCCCCCCCCCCCCCCCOCC(O)CO` (stereo not given), the Potency entry is “inactive”.

For `Cc1c(I)c(=O)n(-c2ccccc2)n1C`, the Potency entry is “inactive”.

`Cc1cccc(C)c1NC(=O)CN1CCCCCC1`: the Potency result was “inactive”.

Take `CC(=O)[O][Al][O]C(C)=O`: the Potency entry is “inactive”.

As to `CC(=O)OC[C@H]1O[C@@H](OC(C)=O)[C@H](OC(C)=O)[C@@H]1OC(C)=O`, the Potency entry is “inactive”.

As to `C=CC(=O)OCCOC(=O)C=C`, the Potency result is “inactive”.

For the compound `COc1ccc2cc(C=O)ccc2c1`, the Potency result was “inactive”.

Regarding `O=C(O)CNC(=O)c1ccc(CO)o1`, the Potency entry was “inactive”.

Take `c1ccc(CCc2ccccc2)cc1`: the Potency result is “inactive”.

Consider `O=C(O)/C=C/c1ccc(Cn2ccnc2)cc1`, for which the Potency entry is “inactive”.

In the case of `CC1(C)[C@H]2CC[C@](C)(C2)[C@H]1O`, the Potency entry was “inactive”.

Turning to `CC(C)C(=O)Nc1cccc(C2CN3CCSC3=N2)c1` (stereo not given), the Potency entry was “inactive”.

On to `NCCNCCN`, for which the Potency entry was “inactive”.

On to `CC1=CC(=O)[C@H]2C[C@@H]1C2(C)C`, for which the Potency entry was “inactive”.

(Values after PubChem BioAssay (Tox21).)
